Experimental data: PubChem BioAssay AID624417 (National Center for Advancing Translational Sciences (NCATS), 2012)
Hit rate of the full screen: of about 410,000 compounds, about 6,400 (1.6%) were called active. A call without a number means that no potency is given here. Another 20% or so got no clear call; they are omitted. The call rests on the fitted dose curve; in most records, active means well fitted inhibition curve with a large enough effect; inconclusive means small, poorly fitted or top-dose-only effect; inactive means no such curve, though single readings can be large or run the other way. This excerpt belongs to a sample that is enriched for actives.
Further: nearly all actives have a fitted effect of over 55% in size.
Potency means the concentration at half of the fitted maximal effect.

Each compound was assayed against Glucagon-like peptide 1 receptor (Homo sapiens) (UniProt P43220) (assay: qHTS of GLP-1 Receptor Inverse Agonists (Inhibition Mode)). Conditions: HEK293 GLP-1R CRE-luciferase, luminescence, 24 h, GLP-1R form is constitutively active; series mostly up to 38.3 µM.
Chain of Glucagon-like peptide 1 receptor (Homo sapiens) (P43220 whole entry, looked up): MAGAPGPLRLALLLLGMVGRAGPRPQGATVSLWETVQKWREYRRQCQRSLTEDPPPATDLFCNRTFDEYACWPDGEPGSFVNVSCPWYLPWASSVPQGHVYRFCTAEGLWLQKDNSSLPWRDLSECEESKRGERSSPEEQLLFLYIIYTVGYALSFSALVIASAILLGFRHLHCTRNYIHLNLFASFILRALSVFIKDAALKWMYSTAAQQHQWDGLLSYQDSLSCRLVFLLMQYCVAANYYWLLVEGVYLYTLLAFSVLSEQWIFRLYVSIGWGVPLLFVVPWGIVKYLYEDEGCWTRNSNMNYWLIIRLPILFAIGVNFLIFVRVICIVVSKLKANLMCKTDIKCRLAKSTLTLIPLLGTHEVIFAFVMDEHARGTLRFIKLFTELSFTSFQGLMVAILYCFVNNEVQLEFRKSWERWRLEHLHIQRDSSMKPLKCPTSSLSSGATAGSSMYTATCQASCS
Outline: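 Constitutively active GLP-1R drives a cAMP-responsive luciferase in stably transfected HEK293 cells; test compounds are added after overnight (12 h) attachment and left 24 hr, and signal loss in luminescence marks inhibition.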
With `COc1ccc(OC)c(CN2C(=O)CCC2(C)c2nnnn2Cc2ccccc2)c1` (centres undefined) the Potency was “inactive”. In the case of `O=C(C[C@H]1CC[C@H]2[C@@H](COC[C@H](O)CN2C(=O)c2ccccn2)O1)N1CCN(c2ccccc2)CC1`, the Potency is reported as “inactive”. In the case of `OC[C@@H]1CN(Cc2cccs2)C[C@H](n2cnc3c(NC4CCCC4)ncnc32)O1`, the Potency is reported as “inactive”. In the case of `Nc1nc2c(ncn2[C@@H]2O[C@H](CNCc3ccc(OCCCN4CCOCC4)cc3)[C@@H](O)[C@H]2O)c(=O)[nH]1`, the Potency is reported as “inactive”. `O=C1CCNCCN1[C@H](CO)Cc1ccccc1` was tested, and the Potency was “inactive”. In the case of `CCN(CC(=O)Nc1cc(Cl)ccc1C)C(=O)CN1C(=O)NC2(CCCC2)C1=O`, the Potency is reported as “inactive”. `CC1Cc2ccccc2N1S(=O)(=O)c1cccc(C(=O)NCC(c2ccco2)N2CCCC2)c1` (centres undefined) was tested, and the Potency was 10 µM (active). In the case of `CC(=O)Nc1cc(-c2ccc(N3CCN(C)CC3)cc2)cn2c(-c3cccc(C(=O)N(C)C)c3)cnc12`, the Potency is reported as “inactive”. In the case of `O=S1(=O)CC(N2CCSCC2)CN1Cc1cn(Cc2cccc(Cl)c2)nn1` (centres undefined), the Potency is reported as “inactive”. For `COC(=O)C(Cc1c[nH]c2ccccc12)NC(=O)CCNC(=O)c1ccco1` (centres undefined), the Potency was “inactive”. With `CC1(C(=O)NS(=O)(=O)c2ccc(C#N)cc2)CCN1C(=O)CC1CCCC1` (centres undefined) the Potency was “inactive”. `O=C1NC(O)CCN1C1CC(O)C(CO)O1` (centres undefined) was tested, and the Potency was “inactive”. With `Cc1ccc(-c2noc(CSc3nnc(-c4ccc(Cl)cc4)n3C)n2)cc1` the Potency was “inactive”. In the case of `O=C1NC[C@@H](CCCCN2CCN(CCc3ccc(O)cc3)C(=O)C2=O)N(CC2CCCCC2)C1=O`, the Potency is reported as “inactive”. In the case of `O=C(COc1ccc(S(=O)(=O)N2CCCC2)cc1[N+](=O)[O-])N1CCCCC1`, the Potency is reported as “inactive”. With `Cc1cccnc1NC(=O)c1cccc(S(=O)(=O)N2CCN(c3ccc(F)cc3)CC2)c1` the Potency was “inactive”. In the case of `Cc1nc2ccc(NC(=O)C3CCCCC3)cc2s1`, the Potency is reported as “inactive”. With `COCOCCn1cc(CN2CCS(=O)(=O)N(Cc3ccc(-c4cccc(N(C)C)c4)cc3)C(CC(C)C)C2=O)nn1` (centres undefined) the Potency was “inactive”. In the case of `Cc1cccc(NC(=O)c2cccc(S(=O)(=O)N3CCCC3)c2)n1`, the Potency is reported as “inactive”. `CCN1C(=O)[C@H]2[C@@H](c3ccc(C(F)(F)F)cc3)N[C@]3(CCCN(Cc4ccc(Br)cc4)C3=O)[C@H]2C1=O` was tested, and the Potency was 12.6 µM (active). With `C=CCC[C@H](Cc1ccc(F)cc1)C(=O)OC[C@@H](NC(=O)[C@@H](CC=C)CC(=O)N[C@H](CO)Cc1ccccc1)C(C)(C)C` the Potency was 7.94 µM (active). With `Cc1cccc(NS(=O)(=O)c2ccc(-c3cnc(C4CC4)o3)cc2)c1` the Potency was 0.891 µM (active). With `Nc1cc(C(=O)N2CCN(c3ccccc3Cl)CC2)ccc1N1CC2CC(C1)c1cccc(=O)n1C2` (centres undefined) the Potency was “inactive”. For `Cc1cccc(C)c1N1CCN(S(=O)(=O)N2CCOCC2)CC1`, the Potency was “inactive”. For `COCCCNC(=O)c1cccc2c(-c3ccc(O)c(OC)c3)coc12`, the Potency was “inactive”. In the case of `COCCCNC(=O)c1ccc(-c2c(C)noc2C)c2ccoc12`, the Potency is reported as “inactive”. `CN(C)CCCN(C(=O)c1ccc(S(=O)(=O)N2CCCCCC2)cc1)c1nc2cc3c(cc2s1)OCCO3` was tested, and the Potency was 11.2 µM (active). With `COc1ncnc2c1ncn2CCCNCCN1CCOCC1` the Potency was “inactive”. In the case of `CC(C)c1ccc2c(c1)c(SC(C)(C)C)c(CC(C)(C)C(=O)O)n2Cc1ccc(Cl)cc1`, the Potency is reported as 2.82 µM (active). With `O=C(c1ccc(Cl)cc1)c1ccc(OCC(O)CN2CCCCC2)cc1` (centres undefined) the Potency was 5.01 µM (active). `C[C@@H]1Cn2cnc(C(=O)Nc3ccc(CNC(=O)OC(C)(C)C)cc3)c2C(=O)N1` was tested, and the Potency was “inactive”. For `CCN(CC)C(=O)C(C)N1c2cccc3cccc(c23)S1(=O)=O` (centres undefined), the Potency was “inactive”. In the case of `O=C(c1nnc(-c2ccc(Cl)cc2)o1)C1CCCC1`, the Potency is reported as “inactive”. For `COc1cc2c(cc1OC)C(C(C)C)=NC(C)(C)C2`, the Potency was “inactive”. `CC1Oc2ccccc2N(Cc2cccnc2)C1=O` (centres undefined) was tested, and the Potency was “inactive”. In the case of `Cc1c(NC(=O)CSc2nnc(-c3cccnc3)n2N)c(=O)n(-c2ccccc2)n1C`, the Potency is reported as “inactive”. In the case of `N#Cc1ccc(-c2ccc3nccn3c2)cc1`, the Potency is reported as “inactive”. In the case of `O=C(NC(Nc1nc2ccc([N+](=O)[O-])cc2s1)(C(F)(F)F)C(F)(F)F)c1ccccc1`, the Potency is reported as “inactive”. For `CC(C)NC(=O)C1(C)CCCCN1Cc1cccc(C(F)(F)F)c1` (centres undefined), the Potency was “inactive”. In the case of `Clc1ccc(-c2cccc3nccn23)cc1`, the Potency is reported as “inactive”. For `CCC1(CC)Cc2ccccc2-c2nc(CCl)[nH]c(=O)c21`, the Potency was “inactive”. `CN1CCN(c2ncc3c(n2)CC(c2ccccc2F)CC3=O)CC1` (centres undefined) was tested, and the Potency was 3.98 µM (active). With `O=C(NNC(=O)C1CCC1)c1ccccc1` the Potency was “inactive”. In the case of `CN(C)S(=O)(=O)N1CCC(Oc2cccc(C(=O)NCCCC3CCCC3)c2)CC1`, the Potency is reported as 10 µM (active). `CCSc1ncc(Cl)c(C(=O)Nc2c(C(=O)c3ccccc3)oc3ccccc23)n1` was tested, and the Potency was “inactive”. For `CCOc1ccc(C(=O)Nc2ccc3nc4c(c(Nc5ccccc5OC)c3c2)CCCC4)cc1`, the Potency was “inactive”. `CCCn1c(=N)c(C(=O)NCc2ccccc2)cc2c(=O)n3cccc(C)c3nc21` was tested, and the Potency was “inactive”. In the case of `C[C@H](O)[C@@H]1C(=O)N2CCc3c([nH]c4ccccc34)[C@@H]2C[C@@H]1N(C)C(=O)Nc1ccc(F)cc1`, the Potency is reported as “inactive”. In the case of `COc1ccccc1Cc1c(-c2ccc(Cl)cc2)nc2c3ccccc3ccn12`, the Potency is reported as “inactive”. For `CC(=O)Nc1ccc(NC(=O)c2cc3sccc3n2Cc2ccc(F)cc2)cc1`, the Potency was “inactive”. For `Cc1ccc(Cl)cc1NC(=O)CSc1nc2ccccc2nc1Cc1ccccc1`, the Potency was “inactive”. With `CCCOc1cccc(C(=O)NCCCNC(=O)c2cccnc2)c1` the Potency was “inactive”. For `CCN(CC)CCNC(=O)c1sc2ncn(CC(=O)Nc3ccc(C)c(Cl)c3)c(=O)c2c1C`, the Potency was 11.2 µM (active). For `Cc1ccc2cccc(NC(=O)c3ccc(OC(C)C)cc3)c2n1`, the Potency was “inactive”. For `COc1ccc(-c2cn3ccc(C)cc3n2)cc1`, the Potency was 6.31 µM (active). With `Cc1cc(C)cc(C(=O)NCCN2CCOCC2)c1` the Potency was “inactive”. `COC(=O)N/N=C/c1cn(CCCOc2ccc(C)cc2)c2ccccc12` was tested, and the Potency was 8.91 µM (active). For `CCC1=Nc2cc(C(=O)NCC(C)c3ccccc3)ccc2Sc2ccc(C)cc21` (centres undefined), the Potency was 5.01 µM (active). In the case of `CCCCNC(=S)N/N=C1\CCCCc2ccccc21`, the Potency is reported as 11.2 µM (active). For `CCc1ccc(C(=O)NNC(=O)C2CCN(c3ncnc4sc(C)c(C)c34)CC2)cc1`, the Potency was 10 µM (active). For `Cc1cc(C(=O)N2CCCC2(C)C(=O)O)c(C)o1` (centres undefined), the Potency was “inactive”. `O=C(NCc1nnnn1-c1ccc(Cl)cc1)c1ccc([N+](=O)[O-])o1` was tested, and the Potency was “inactive”. `Cc1ccc(C(O)c2ncc(-c3ccccc3F)[nH]2)cc1F` (centres undefined) was tested, and the Potency was “inactive”. In the case of `CCCNC(=O)c1cc(C2CCCCN2C(=O)OC)on1` (centres undefined), the Potency is reported as “inactive”. For `CCN(CC)c1ncnc2c1ncn2[C@H]1CN(Cc2cccs2)C[C@@H](CO)O1`, the Potency was “inactive”. `CCCCOc1ccc(CSC(=N)N)cc1[N+](=O)[O-]` was tested, and the Potency was “inactive”. In the case of `Cc1nnsc1C(=O)NCc1c(F)cccc1Cl`, the Potency is reported as “inactive”. With `CCOc1cccc(C(=O)Nc2cnn(Cc3ccccc3)c2)c1` the Potency was 10 µM (active). For `O=C(CC(c1ccccc1)c1cc(Cl)ccc1O)NCCN1CCOCC1` (centres undefined), the Potency was “inactive”. In the case of `COc1cccc(NC(=O)C2CCCN2C(=O)OCc2ccccc2)c1` (centres undefined), the Potency is reported as “inactive”. For `CCCn1c(C)cc(C(=O)COC(=O)c2c(C)nn(-c3ccccc3)c2C)c1C`, the Potency was 10 µM (active). In the case of `CCCNC(=O)C1(C)CCCN(C(=O)c2cccc(OC(C)=O)c2C)C1` (centres undefined), the Potency is reported as “inactive”. `Oc1ccccc1N1CCN(C(=S)NCc2ccccc2)CC1` was tested, and the Potency was 11.2 µM (active). With `CCOC(=O)c1cc(-c2sc(NC(=O)c3ccccc3)nc2C)n(CCO)n1` the Potency was “inactive”. For `CCCNC(=O)C1(C)CCCN(Cc2c(C)nn(-c3ccccc3)c2C)C1` (centres undefined), the Potency was “inactive”. With `COc1ccc(C(=O)N(Cc2ccc(N(C)C)cc2)C2CCS(=O)(=O)C2)cc1` (centres undefined) the Potency was “inactive”. With `CC1CCc2noc(NC(=O)c3ccc([N+](=O)[O-])cc3)c2C1` (centres undefined) the Potency was “inactive”. With `COC(=O)c1ccc2nc(-c3ccc(C)cc3)c(Cc3ccc(OC)cc3C)n2c1` the Potency was “inactive”. For `O=C1NC[C@H](Cc2ccc(O)cc2)N(C[C@@H]2CCCN2C[C@H](Cc2ccccc2)N2C[C@H](Cc3ccccc3)N(CC3CCCCC3)C(=O)C2=O)C1=O`, the Potency was “inactive”. `CCCCCCCCN1C(=O)[C@H](CC(=O)NCC23CC4CC(CC(C4)C2)C3)C[C@@]2(C(=O)OC)CCCCC=C12` was tested, and the Potency was “inactive”. In the case of `C=C1C(=O)[C@]23C[C@H]1CCC2[C@@]1(C)C(C[C@@H]3O)[C@](C)(C(=O)O)CC[C@@H]1O` (some centres undefined), the Potency is reported as “inactive”. With `O=S1(=O)CCN(Cc2ccccc2)CC1` the Potency was “inactive”. In the case of `CCNC(=O)c1cc2c(c(-c3cccc(-c4cncnc4)c3)n1)[C@H](CCO)N(C(C)=O)C2`, the Potency is reported as “inactive”. `O=C(O)c1ccccc1C(=O)Nc1nc(-c2ccccc2)cs1` was tested, and the Potency was “inactive”. In the case of `COc1ccc(CCNC(=O)CN(c2ccccc2)S(=O)(=O)c2ccccc2)cc1`, the Potency is reported as “inactive”. `Cc1ccc(Cn2cc(CN3CC(N4CCN(C)CC4)CS3(=O)=O)nn2)cc1` (centres undefined) was tested, and the Potency was “inactive”. With `Cc1nc(N2CCN(c3ccccn3)CC2)c2c(C)c(C(=O)Nc3ccc(F)cc3)sc2n1` the Potency was “inactive”. `Cc1ccc(C=O)c([B-](F)(F)F)c1` was tested, and the Potency was “inactive”. In the case of `COc1ccc(C2CC(c3ccc(C)cc3)Nc3ncnn32)cc1` (centres undefined), the Potency is reported as “inactive”. `CC(C)N1C(=O)c2ccccc2NC(=O)C1C(=O)NCc1cccs1` (centres undefined) was tested, and the Potency was “inactive”. In the case of `COc1ccc(CNC(=O)COC(=O)c2c(C)nn(-c3ccccc3)c2C)cc1OC`, the Potency is reported as “inactive”. `OC(COc1ccc(Br)cc1)CN1CCCC1` (centres undefined) was tested, and the Potency was “inactive”. In the case of `COCCNC(=O)c1cc2c(Br)ccc(Br)c2nc1N`, the Potency is reported as “inactive”. In the case of `CCOc1ccc(CNC(=O)C2CCN(c3nnc(-n4cccc4CNc4ccc(C)cc4)s3)CC2)cc1OC`, the Potency is reported as “inactive”.
